Where “and” joins values, the source holds several entries; their conditions need not be identical. Identical values can stand only once. Inconclusive results are not listed. Calls of active or inactive are those of the source. Calls follow the shape of the dose curve; as a rule, active = well fitted curve in the direction sought with a large enough effect; inconclusive = small, poorly fitted or top-dose-only effect, or another doubt; inactive = no such curve, though single readings can be large; an effect the other way counts as inactive or inconclusive. Residues, ends and D or L forms follow the SMILES beside them. *: point of attachment. Cbz = O=C(OCc1ccccc1)*
Legend:
[1] = target: Single-stranded DNA cytosine deaminase (Homo sapiens) (UniProt Q9GZX7); assay: Validation qHTS assay for inhibitors of Activation Induced Cytidine Deaminase (AID): AID signal (AID 1347429); also: % is scaled to controls: 0 for no effect and ±100 for the full control effect
Single-stranded DNA cytosine deaminase (Homo sapiens), sequence (Q9GZX7 whole entry, looked up): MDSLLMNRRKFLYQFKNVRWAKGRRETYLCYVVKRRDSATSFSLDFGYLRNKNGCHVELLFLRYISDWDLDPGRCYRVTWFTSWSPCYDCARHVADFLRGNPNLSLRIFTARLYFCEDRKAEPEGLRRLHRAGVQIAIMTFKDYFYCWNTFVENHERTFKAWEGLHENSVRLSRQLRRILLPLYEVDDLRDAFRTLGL
Method in brief: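 Fluorescence at 540 nm excitation and 590 nm emission reports ssDNA cytosine deamination by AID, with UDG in the same well. Compound-treated reactions ran 4 hr at room temperature with DJC20/DJC23 substrate, followed by 30 min NaOH treatment.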

[2] = Primary qHTS for inhibitors of La Crosse Virus (LACV) - induced cell death in SH-SY5Y cells (AID 1508616); also: potency is read from the fitted curve at half-maximal effect
Method in brief: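 Protection against LACV-induced cell death is scored in SH-SY5Y cells exposed to compounds and virus (0.01 MOI) for 6 days. Data normalized to virus-infected DMSO wells and virus-free DMSO wells.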

[3] = target: Calcium and integrin-binding protein 1 (Homo sapiens) (UniProt Q99828); assay: Validation qHTS for Identification of Calcium Integrin Binding protein 1 (CIB1) Competitor (AID 1508618); also: % is scaled to controls: 0 for no effect and ±100 for the full control effect
Calcium and integrin-binding protein 1 (Homo sapiens), sequence (Q99828 whole entry, looked up): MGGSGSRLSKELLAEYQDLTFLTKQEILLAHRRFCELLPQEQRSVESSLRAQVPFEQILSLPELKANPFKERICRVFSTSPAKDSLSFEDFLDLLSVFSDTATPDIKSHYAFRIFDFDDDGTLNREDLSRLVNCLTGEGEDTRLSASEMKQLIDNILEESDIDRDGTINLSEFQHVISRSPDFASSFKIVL
Method in brief: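 Displacement of FITC-alphaIIb peptide (100 nM) from CIB1-GST (1 uM) is monitored by polarization in quantitative HTS format; buffer carries 5 mM CaCl2 and 125 mM NaCl at pH 7.4, incubations are at room temperature.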

[4] = Primary qHTS for small molecule stabilizers of the endoplasmic reticulum resident proteome: Secreted ER Calcium Modulated Protein (SERCaMP) assay (AID 1508630); also: % is scaled to controls: 0 for no effect and ±100 for the full control effect
Method in brief: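 GLuc-SERCaMP-expressing SH-SY5Y cells, pretreated 16 h with compound, are challenged with thapsigargin to empty ER calcium stores; after 4 h, coelenterazine is added directly to the medium and luminescence is imaged.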

[5] = Counterscreen qHTS for small molecule stabilizers of the endoplasmic reticulum resident proteome: GLuc-NoTag assay (AID 1508627);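 also: SH-SY5Y cells given compound then 100 nM thapsigargin to empty ER calcium; series mostly up to about 76 µM; 0% = thapsigargin alone and -100% = DMSO vehicle control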
Method in brief: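 Luminescence of Gaussia luciferase secreted into the medium (coelenterazine, 0.07x final, unlysed cells) was the read-out. Human SH-SY5Y neuroblastoma cells constitutively secreting untagged GLuc received compound for 19 h, then 100 nM thapsigargin for 4 h.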

[6] = Confirmatory qHTS for small molecule stabilizers of the endoplasmic reticulum resident proteome: Secreted ER Calcium Modulated Protein (SERCaMP) assay (AID 1508628); also: nearly all actives have a fitted effect of over 40% in size; also: potency is read from the fitted curve at half-maximal effect
Method in brief: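 SH-SY5Y cells stably expressing GLuc-SERCaMP, treated 16 h with compound (primary 1.53, 7.67, 38.3 uM; confirmation 11 concentrations, up to 76.6 uM), then 100 nM thapsigargin for 4 h. Secreted Gaussia luciferase in medium read by coelenterazine luminescence.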

[7] = Cell Viability qHTS for small molecule stabilizers of the endoplasmic reticulum resident proteome (AID 1508629); conditions: cell viability counter-screen, 100 nM thapsigargin for final 4 h;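 also: compound exposure about 46 h in total before the viability read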; also: potency is read from the fitted curve at half-maximal effect
[8] = target: Papain (Carica papaya) (UniProt P00784); assay: Primary qHTS assay for inhibitors of the protease papain (AID 1645873);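 also: papain turnover of Z-FR-AMC read as the AMC fluorescence gain over 10 min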; also: potency is read from the fitted curve at half-maximal effect
Papain (Carica papaya), sequence (P00784 whole entry, looked up): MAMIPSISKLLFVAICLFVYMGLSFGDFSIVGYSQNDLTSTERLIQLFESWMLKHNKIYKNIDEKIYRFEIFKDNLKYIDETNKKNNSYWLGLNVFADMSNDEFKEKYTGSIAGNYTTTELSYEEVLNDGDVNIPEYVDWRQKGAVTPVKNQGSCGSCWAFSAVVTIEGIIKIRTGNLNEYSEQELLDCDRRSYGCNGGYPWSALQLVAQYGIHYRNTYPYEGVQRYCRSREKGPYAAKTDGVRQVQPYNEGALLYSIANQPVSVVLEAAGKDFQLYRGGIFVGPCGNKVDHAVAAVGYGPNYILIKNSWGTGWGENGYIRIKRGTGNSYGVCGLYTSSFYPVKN

[9] = target: Calcium and integrin-binding protein 1 (Homo sapiens) (UniProt Q99828); assay: Primary qHTS for Identification of Calcium Integrin Binding Protein 1 (CIB1) Competitor (AID 1508620);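 also: GST tagged CIB1 binding a fluorescein labelled alphaIIb integrin peptide tracer; top concentration of the series differs between compounds; % is scaled to controls: 0 for no effect and ±100 for the full control effect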
Method in brief: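 CIB1-GST (1 uM final) and compound incubated 15 min at room temperature before adding FITC-alphaIIb peptide tracer (100 nM final). Competition for binding read by fluorescence polarization (ex 480, em 540) after another 15 min at room temperature.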

CC(/C=C/c1cccc(Oc2ccc(F)cc2)c1)N(O)C(N)=O (stereo unspecified)
inactive: Potency [1] | Potency [2] | Potency [3] | Potency [4]

CCCCCCCCCCCCCCC[C@H](O)[C@H](N)CO
inactive: Potency [1] | Potency [2] | Potency [3] | Potency [5] | Potency [6] | max response [7] -0.696% | Potency [8]

NS(=O)(=O)c1cccc2c1c([N+](=O)[O-])cc1nc(O)c(O)nc12
inactive: Potency [1]

CC(N)(Cc1ccc(O)c(O)c1)C(=O)O (stereo unspecified)
inactive: Potency [1] | Potency [2] | Potency [3]

O=c1[nH]c(=S)[nH]c(-c2ccccc2)c1Cc1c(O)ccc2ccccc12
inactive: Potency [1] | Potency [2] | Potency [3] | Potency [4]

NC1CCN(O)C1=O (stereo unspecified)
inactive: Potency [1] | Potency [2] | Potency [3]

Cc1cccc(C(=O)NCN2CCN(c3ccccc3C#N)CC2)c1
inactive: Potency [1] | Potency [2] | Potency [3] | Potency [4] | Potency [8]

CNCCNS(=O)(=O)c1cccc2cnccc12
inactive: Potency [1] | Potency [2] | Potency [3] | Potency [4] | Potency [8]

Cc1ccc2c(c1)C(N1CCN(C)CC1)=Nc1cccnc1N2
inactive: Potency [1] | Potency [2] | Potency [3]

CC[C@@H]1Cc2cc(O)ccc2C2=C1c1ccc(O)cc1C[C@H]2CC
inactive: Potency [1] | Potency [2] | Potency [3] | Potency [4]
active: Potency [8] 5.01 µM

Nc1ccc(-c2ccc3ccccc3n2)cc1
inactive: Potency [1] | Potency [2] | Potency [3] | Potency [5] | max response [7] -7.29%

CCCCCCCC/C=C\CCCCCCCC(=O)NCCc1ccc(O)c(O)c1
inactive: Potency [1] | Potency [3] | Potency [5] | Potency [8]
active: Potency [2] 2.82 µM | Potency [6] 5.01 µM | Potency [7] 3.98 µM and 7.08 µM

N#CC(C#N)=C(N)/C(C#N)=C/c1ccc(O)cc1
inactive: Potency [1] | Potency [2] | Potency [3] | Potency [4]

CC(C)[C@H](NC(=O)OCc1ccccc1)C(=O)N[C@H](C=O)Cc1ccccc1 (Cbz-Val-Phe-aldehyde)
inactive: Potency [1] | Potency [2] | Potency [3] | Potency [4]

CN1CCc2cc(Cl)c(O)cc2[C@@H](c2ccccc2)C1
inactive: Potency [1] | Potency [2] | Potency [3] | Potency [6] | Potency [4]

Nc1nc2c(cnn2CCc2ccccc2)c2nc(-c3ccco3)nn12
inactive: Potency [1] | Potency [2] | Potency [3] | Potency [4]

O=C(O)Cc1ccc(O)c(O)c1
inactive: Potency [1] | Potency [2] | Potency [3] | Potency [4]

O=S(=O)(c1cccc2c(Cl)cccc12)N1CCCNCC1
inactive: Potency [1] | Potency [2] | Potency [3] | Potency [5] | Potency [6] | Potency [8]

COc1ccc2c(c1)c(CC(=O)O)c(C)n2C(=O)c1ccccc1
inactive: Potency [1] | Potency [2] | Potency [3] | Potency [4] | Potency [8]

C[C@@H](NCCc1ccc(O)cc1)[C@@H](O)c1ccc(O)cc1
inactive: Potency [1] | Potency [2] | Potency [3] | Potency [4] | Potency [8]

O=C(O)CCC(=O)N1CCCC1C(=O)O (stereo unspecified)
inactive: Potency [1] | Potency [2] | Potency [3] | Potency [5] | Potency [6] | Potency [8]

Cc1nc(N=Nc2ccc(S(=O)(=O)O)cc2S(=O)(=O)O)c(COP(=O)(O)O)c(C=O)c1O
inactive: Potency [1] | Potency [2] | Potency [3] | Potency [5] | Potency [6] | Potency [4] | Potency [8]

NC(=Nc1ccccc1)NC(=O)c1nc(Cl)c(N)nc1N
inactive: Potency [1] | Potency [2] | Potency [3] | Potency [5] | Potency [6]
active: Potency [8] 25.1 µM

NC(N)=NC(N)=Nc1ccccc1
inactive: Potency [1] | Potency [2] | Potency [3] | Potency [5] | Potency [6] | Potency [4] | Potency [8]

Cn1ccnc1
inactive: Potency [1] | Potency [2] | Potency [3] | Potency [4] | Potency [8]

COc1ccc(CCN(C)CCc2ccc(OC)c(OC)c2)cc1OC
inactive: Potency [1] | Potency [2] | Potency [3] | Potency [5] | Potency [6] | max response [7] 1.86% | Potency [4] | Potency [8]

Nc1ncnc2c1c(-c1ccc(Oc3ccccc3)cc1)cn2C1CCCC1
inactive: Potency [1] | Potency [2] | Potency [3] | outcome [9] | Potency [4] | Potency [8]

NC(C(=O)N[C@@H]1C(=O)N2C(C(=O)O)=C(Cl)CS[C@H]12)c1ccccc1 (stereo partly specified)
inactive: Potency [1] | Potency [2] | Potency [3]

CCCCCCN(CCCCCC)C(=O)Cc1c(-c2ccc(F)cc2)[nH]c2ccccc12
inactive: Potency [1] | Potency [2] | Potency [3] | Potency [4]

CCCCOC(=O)NS(=O)(=O)c1sc(CC(C)C)cc1-c1ccc(Cn2c(CC)nc3c(C)cc(C)nc32)cc1
active: Potency [6] 15.8 µM
inactive: Potency [1] | Potency [2] | Potency [3] | Potency [8]

COc1ccccc1N1CCN(CCCCN2C(=O)c3ccccc3C2=O)CC1
inactive: Potency [1] | Potency [2] | Potency [3] | Potency [4] | Potency [8]

Source: PubChem BioAssay (NCATS)
